HEK293 tox – HEK 293 cell cytotoxicity; HEK 293 viability, ATP luminescence (CellTiter-Glo), 48-72 h; Potency, µM (highest dose often 115 µM), without a hit: top-dose activity change, negative = cytotoxicity, hits mostly inhibitors; 94,000 compounds, 6.6% hits; AID 1345083; note: nearly all actives have a fitted effect of over 60% in size
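CellTiter-Glo luminescence (cellular ATP) was read after 48 or 72 hr of compound exposure at 37 degree Celsius. Cells were HEK 293 plated at 250 cells/well.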
NPR1 antag – blocks ANP-stimulated signaling of human Npr1 receptor. P16066. HEK293 hNpr1 GloSensor cGMP, ANP-stimulated luminescence. Potency, µM (titrated, usually from 46.3 µM), inactives show at the top dose activity change, negative = inhibition, hits mostly inhibitors. 76,000 compounds, 1.6% hits; calls by dose curve; note: nearly all actives have a fitted effect of over 60% in size
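HEK293 cells stably expressing human Npr1 and cGMP GloSensor pGS-40F, loaded 2 h with 2% GloSensor reagent, given compound 30 min at room temperature. Luminescence read before and 20 min after 0.1 nM hNppA.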
NIH3T3 tox – cytotoxic compounds in NIH 3T3 cells; NIH 3T3 viability, CellTiter-Glo ATP luminescence, 48-72 h; Potency, µM (top dose mostly 96.7 µM), without a hit: top-dose activity change, negative = cytotoxicity, usual class: inhibitors; 94,000 compounds, 4.3% hits; note: nearly all actives have a fitted effect of over 55% in size
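Luminescent ATP readout (CellTiter-Glo, 10 min RT) after 48 or 72 hr compound exposure of NIH 3T3 cells seeded at 400 cells/well in 1536-well format; quantitative HTS.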
Luciferase inh – Photinus pyralis luciferase inhibition | 76,000 compounds, 2.5% hits | purified P. pyralis luciferase, luminescence, biochemical | Potency, µM (series often up to 115 µM), hits mostly inhibitors | P08659 | AID 1347043; note: nearly all actives have a fitted effect of over 65% in size
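Luminescence read by CCD imager after adding enzyme (10nM final) to wells holding compound, titrated in qHTS. Substrates 10uM each D-luciferin and ATP; buffer 50mM Tris acetate pH 7.5, 10mM Mg acetate, Tween-20, BSA.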
GPT2 inhibitor – GPT2 alanine aminotransferase inhibition | 100,000 compounds, 0.25% hits | Recombinant GPT2, coupled pyruvate oxidase/HRP Amplex Red fluorescence | Q8TD30 | Potency, µM (doses to about 57.7 µM), without a hit: at the highest dose activity change, negative = inhibition, actives largely listed as inhibitors; note: nearly all actives have a fitted effect of over 60% in size
Target sequence (Q8TD30 whole entry, looked up): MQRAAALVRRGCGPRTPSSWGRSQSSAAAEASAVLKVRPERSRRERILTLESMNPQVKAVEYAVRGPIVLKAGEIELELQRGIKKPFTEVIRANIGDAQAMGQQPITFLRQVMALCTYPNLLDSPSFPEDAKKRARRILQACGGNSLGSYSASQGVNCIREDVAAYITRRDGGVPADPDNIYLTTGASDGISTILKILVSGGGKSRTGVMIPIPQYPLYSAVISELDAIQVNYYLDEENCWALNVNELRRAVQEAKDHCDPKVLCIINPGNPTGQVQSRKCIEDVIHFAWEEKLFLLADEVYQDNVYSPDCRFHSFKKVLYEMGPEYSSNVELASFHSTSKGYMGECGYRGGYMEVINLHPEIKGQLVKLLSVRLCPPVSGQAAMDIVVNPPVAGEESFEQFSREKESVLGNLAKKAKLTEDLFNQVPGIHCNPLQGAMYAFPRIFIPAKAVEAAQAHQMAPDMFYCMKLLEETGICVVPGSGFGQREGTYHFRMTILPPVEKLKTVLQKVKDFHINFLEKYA
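GPT2 10ng/uL, a-KG 250uM, L-Ala 2mM, HEPES pH7.5 + 0.0001% Tween; 30 min RT. Then Amplex mix (PO/HRP/ThPP), 30 min RT dark, fluorescence. AOA 50uM used as positive control.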
The depositor's hits bear a star; i = inactive; ? = inconclusive; nt = no result given; [ ] = dose if it differs, or a comment. Hits are enriched below; roughly 10% of the tested compounds scored in any of these assays. Unless noted, calls come from the whole dose curve; as a rule, active = well fitted curve in the direction sought with a large enough effect; inconclusive = small, poorly fitted or top-dose-only effect, or another doubt; inactive = no such curve, though single readings can be large; an effect the other way counts as inactive or inconclusive. % is set by controls: 0 for no effect and ±100 for the full control effect; potency is the fitted concentration of half-maximal effect.

SMILES	HEK293 tox	NPR1 antag	NIH3T3 tox	Luciferase inh	GPT2 inhibitor
CCOC(=O)c1cccc(NC(=O)C2=CC(C)(C)Oc3ccc(OC)cc32)c1	25µM*	nt	28µM*	nt	nt
Cc1cccc(-n2nc(C)c(CCC(=O)N3CCOCC3)c2Oc2ccc(F)cc2F)c1	?	-18%	?	i	-27%
CC(=O)N1CCC(C(=O)N2CCC3(CC2)NC(=O)N(c2cccc(Cl)c2)N3)CC1	?	2%	-35%	i	-24%
CC(C)C[C@@H]1N[C@H](C(=O)NC2CC2)Cc2cn(Cc3nccn3C)c3cccc1c23	?	-7%[70.6 µM]	?	i	-3%[88.5 µM]
CC1=C[C@@H](CN(C)CCO)[C@H](C(C)C)C[C@H]1Cc1nnc(-c2ccc(N(C)C)cc2)o1	63µM*	-1%[70.6 µM]	40µM*	i	-12%[88.5 µM]
Cc1nn(-c2ccc(F)cc2)c(Oc2ccccc2)c1CCC(=O)N1CCOCC1	?	-16%	?	i	-3%
O=C(c1ccc2c(c1)OCO2)N1CCCC2(C1)Nc1cccnc1NC2=NC1CCCC1 (stereo unspecified)	-26%	-1%	-13%	i	?
CC(C)NC(=O)C1CCC(=O)N1C1CCN(C(=O)CC(C)(C)C)CC1 (stereo unspecified)	i	nt	0%	nt	-2%
COc1ccc(C(=O)N2CCC3(CC2)OC(=O)N(Cc2ccccc2F)C3(C)c2ccccc2)cn1 (stereo unspecified)	?	-4%	?	i	i
Cc1nc2ccccc2n1Cc1cc(C(=O)N2CCCC2)no1	40µM*	-28%	?	i	i
COc1ccccc1CNC(=O)[C@@H]1Cc2cn(C)c3cccc(c23)[C@H](CC(C)C)N1	45µM*	-20%[70.6 µM]	50µM*	i	?
Cc1ccc(C(=O)N2CCC(C(NC(=O)c3cccs3)C(=O)NC3CC3)CC2)cc1 (stereo unspecified)	-27%	-13%	-12%	i	i
CN(Cc1ccon1)C(=O)C1CCN(C(=O)C2CCC2)CC1	-2%	1%	3%	i	1%
COCCNC(=O)[C@@H]1C[C@@H](O)CN1C1CCN(C(=O)c2ccco2)CC1	-3%	1%	i	i	-2%
CC(C)c1ccc(CN2CC(CNC(=O)c3cnn(C)c3)C3(C2)CN(c2ccccc2)C3)cc1 (stereo unspecified)	79µM*	-3%	?	i	i
O=C(NC1CCN(c2ccc3nnc(-c4ccccc4)n3n2)CC1)c1ccc(Cl)nc1	-21%	nt	-32%	nt	nt
COc1ccc(C(=O)NC[C@@H]2C=C(C)[C@H](Cc3nnc(-c4ccncc4)o3)C[C@H]2C(C)C)cc1	50µM*	?	?	i	4%
Cc1nn(-c2ccccn2)c(C)c1[C@@H]1C=C[C@@H](NC(=O)C2CCCCC2)C1	?	-8%[70.6 µM]	?	i	-31%[88.5 µM]
Cn1cc(CN2CCOc3cc([S+](=O)([O-])Nc4cccnc4)ccc3C2)cn1	3%[172 µM]	6%[70.6 µM]	100µM*	i	0%[88.5 µM]
Cc1ccc(CCNC(=O)C2CCN(c3cc(C(F)(F)F)ncn3)CC2)cc1	?	?	?	i	i
COc1ccc(-c2cn3cc(C(=O)NCc4ccc(F)c(F)c4)nc3s2)cc1	13µM*	nt	?	nt	-13%
O=C(c1ccc(C(F)(F)F)cc1)N1CCC(C(=O)N2CCC(c3ccccc3)CC2)CC1	45µM*	nt	?	nt	i
CCc1nc(CC)n2ccn(Cc3ccc(OC)cc3)c(=O)c12	?	2%	?	i	0%
COC(=O)[C@@H]1Cc2c([nH]c3ccccc23)[C@H]2C[C@@H](NCc3cccnc3)C[C@@H](c3ccc(F)c(F)c3)N21	25µM*	-2%	?	i	0%
Cc1noc(C)c1[S+](=O)([O-])NCCNC(=O)c1ccc(-c2cccc(C(F)(F)F)c2)cc1	?	nt	35µM*	nt	nt
SMILES	HEK293 tox	NPR1 antag	NIH3T3 tox	Luciferase inh	GPT2 inhibitor
CC(C)(C)OC(=O)N1CC(Nc2cccc(Oc3ccccc3)c2)C1	?	nt	?	nt	-3%
COc1cccc(-c2cccc(C(=O)N3CCN(C(C)=O)CC3)c2)c1	-15%[172 µM]	nt	-22%[138 µM]	nt	i
O=C(C[C@@H]1CCNC[C@@H]1Cc1cc(COc2ccccc2)on1)N1CCC(n2c(=O)[nH]c3ccccc32)CC1	-7%	6%	-1%	i	-8%
COc1ccccc1-c1cnc(Nc2cc(F)cc(N3CCOCC3)c2)c2c1CCO2	?	-4%[70.6 µM]	?	i	1%[88.5 µM]
O=C(C1CCN(S(=O)(=O)N2CCOCC2)CC1)N1CCC(CCOc2ccc(F)cc2)C1 (stereo unspecified)	45µM*	nt	?	nt	-10%
CCCNc1cc(N2CCC(CCC(=O)N3CCN(c4ccc(F)cc4)CC3)CC2)ncn1	?	11µM*	20µM*	?	i
O=C1[C@H]2CN(Cc3ccc(C(F)(F)F)cc3)C[C@H]2C(=O)N1CCc1ccccc1	35µM*	-29%	22µM*	i	-5%
CCCc1cc(N2CCC(NCCOC(C)C)CC2)nc(C)n1	-10%	7%	-4%	i	-8%
COc1ncccc1C(=O)N1CCC(CCC(=O)N2CCC(Cc3ccccc3)CC2)CC1	35µM*	?	?	i	i
COc1ccc(Cn2c3c(c(=O)n2Cc2ccccc2)CCN(C(=O)CCc2cccnc2)C3)cc1	i	4%	6.3µM*	i	-18%
Cc1ccccc1N1Cc2c(NCCCc3ccccc3)ncnc2N(C)CC1=O	?	-2%	45µM*	i	?
CN1Cc2ccc(NCc3ccccc3)nc2C(C)(C(=O)NCc2cccnc2)C1 (stereo unspecified)	?	-8%[70.6 µM]	?	i	-1%[88.5 µM]
COc1ccc(NC(=O)Cn2c(-c3ccc(Cl)cc3)nc(C)c(CCO)c2=O)cc1	?	-1%	-17%	i	-4%
COc1ccc(F)cc1-c1cccc(C(=O)NCCNC(C)=O)c1	-25%[172 µM]	nt	?	nt	2%[88.5 µM]
CN1CCOc2c(C(=O)NCCc3cnc[nH]3)cc(-c3ccccc3F)cc21	89µM*	2%[70.6 µM]	?	i	2%[88.5 µM]
O=C(c1cccs1)N1CCC2(CC1)CC(N(Cc1ccc(F)cc1)C1CC1)CCO2 (stereo unspecified)	?	-21%	?	i	i
COCCNc1ccc2nnc(-c3ccc(C)cn3)n2n1	-4%[230 µM]	3%[70.6 µM]	112µM*	i	3%[88.5 µM]
Cc1cc(F)ccc1OC1CN(Cc2ccc(N(C)C)cc2)C1	79µM*	0%[70.6 µM]	?	i	i
O=C(C1CCCC1)N1CCN(c2nccc(Nc3ccccc3Cl)n2)CC1	?	nt	14µM*	nt	i
O=C(NCc1cc(F)ccc1F)C1CCN(C(=O)c2ncn3c2COC(c2ccc(F)cc2)C3)CC1 (stereo unspecified)	0%	0%	0%	45µM*	-5%
CC(C)c1ccc(CC(=O)N2CCCc3ncc(C(=O)Nc4cccc(C(F)(F)F)c4)cc32)cc1	32µM*	-27%	?	i	-11%

Screening results deposited in PubChem BioAssay by National Center for Advancing Translational Sciences (NCATS).
